Measurements: PubChem BioAssay (Tox21)
Inconclusive results are not listed. The source made the active and inactive calls. Unless noted, calls come from the whole dose curve.

Experiments:
[1] = qHTS assay to identify small molecule antagonists of the peroxisome proliferator-activated receptor delta (PPARd) signaling pathway - cell viability counter screen (AID 743213; active = well fitted curve in the direction sought with a large enough effect in the repeat runs; an effect the other way counts as inactive or inconclusive; note: nearly all actives have a fitted effect of over 50% in size; note: potency is the fitted concentration of half-maximal effect); settings: PPARd-bla HEK293H viability, CellTiter-Glo luminescence, 17 h; series mostly up to 62 µM
How it was run: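 PPARd-bla HEK293H cells were treated with compounds plus agonist L165041 (300 nM final) for 17 h at 37 C. Viability was then read in the same wells by CellTiter-Glo luminescence after 30 min at room temperature.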

[2] = biological target: Peroxisome proliferator-activated receptor delta (Homo sapiens) (UniProt Q03181); assay: qHTS assay to identify small molecule antagonists of the peroxisome proliferator-activated receptor delta (PPARd) signaling pathway (AID 743215; active = well fitted inhibition curve with a large enough effect in the signal ratio in the repeat runs, not every such curve was filed as active; the % refers to the signal ratio;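 note: cells stimulated with agonist L165041 at 300 nM final during compound exposure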; note: potency is the fitted concentration of half-maximal effect); settings: HEK293H PPARd-UAS-bla, beta-lactamase FRET ratio, antagonist, 17 h; series mostly up to 62 µM
Peroxisome proliferator-activated receptor delta (Homo sapiens), sequence (Q03181 whole entry, looked up): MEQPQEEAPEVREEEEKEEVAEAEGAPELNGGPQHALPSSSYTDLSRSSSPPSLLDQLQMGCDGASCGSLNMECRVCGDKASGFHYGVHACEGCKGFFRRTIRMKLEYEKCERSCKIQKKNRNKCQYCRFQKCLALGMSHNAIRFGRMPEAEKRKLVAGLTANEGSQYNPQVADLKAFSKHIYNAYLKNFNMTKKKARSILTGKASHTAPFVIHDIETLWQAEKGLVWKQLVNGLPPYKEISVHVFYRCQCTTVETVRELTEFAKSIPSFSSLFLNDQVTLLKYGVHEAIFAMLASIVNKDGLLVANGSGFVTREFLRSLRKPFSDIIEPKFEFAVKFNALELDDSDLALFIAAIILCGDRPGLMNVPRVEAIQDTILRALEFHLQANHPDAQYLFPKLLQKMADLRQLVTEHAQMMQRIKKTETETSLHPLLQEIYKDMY
How it was run: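 Antagonist-mode beta-lactamase reporter screen: HEK293H cells with UAS-bla under PPARd control, stimulated by 300 nM L165041 (final) alongside test compound for 17 h at 37 C, then FRET fluorescence after 2 h substrate incubation.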

[3] = qHTS assay to identify small molecule agonists of the farnesoid-X-receptor (FXR) signaling pathway - cell viability counter screen (AID 743218; active = well fitted curve in the direction sought with a large enough effect in the repeat runs; an effect the other way counts as inactive or inconclusive; note: nearly all actives have a fitted effect of over 45% in size; note: potency is the fitted concentration of half-maximal effect); settings: FXR-bla HEK293T viability, CellTiter-Glo luminescence, 16 h; series mostly up to 62.6 µM
How it was run: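 In GeneBLAzer FXR-UAS-bla HEK 293T cells, compounds act for 16 h at 37 C. Cell viability is then scored in the reporter wells by CellTiter-Glo, 30 min at RT, luminescence.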

[4] = qHTS assay to identify small molecule antagonists of the farnesoid-X-receptor (FXR) signaling pathway - cell viability counter screen (AID 743221; active = well fitted cell-killing curve with a large enough effect in the repeat runs, not every such curve was filed as active; note: nearly all actives have a fitted effect of over 50% in size; note: potency is the fitted concentration of half-maximal effect); settings: FXR-bla HEK293T viability, CellTiter-Glo luminescence, 16 h; series mostly up to 62.6 µM
How it was run: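 Quantitative HTS of the Tox21 10K library run in parallel with the beta-lactamase reporter read. HEK 293T cells carrying a UAS-driven bla reporter got compound and 50 uM CDCA (final) for 16 h; ATP-based luminescence followed.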

[5] = qHTS assay to identify small molecule agonists of the vitamin D receptor (VDR) signaling pathway - cell viability counter screen (AID 743224; active = well fitted curve in the direction sought with a large enough effect in the repeat runs; an effect the other way counts as inactive or inconclusive; note: potency is the fitted concentration of half-maximal effect; nearly all actives have a fitted effect of over 50% in size); settings: VDR-bla HEK293T viability, CellTiter-Glo luminescence, 16 h; series mostly up to 62.6 µM
How it was run: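 VDR-bla cell line, quantitative HTS format; 16 h compound incubation (37C, 5% CO2); ATP-based CellTiter-Glo luminescence measured in the reporter assay wells.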

[6] = qHTS assay to identify small molecule antagonists of the vitamin D receptor (VDR) signaling pathway - cell viability counter screen (AID 743225; active = well fitted curve in the direction sought with a large enough effect in the repeat runs; an effect the other way counts as inactive or inconclusive; note: nearly all actives have a fitted effect of over 50% in size; note: potency is the fitted concentration of half-maximal effect); settings: VDR-bla HEK293T viability, CellTiter-Glo luminescence, 16 h; series mostly up to 61 µM
How it was run: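 Cells (VDR-UAS-bla HEK 293T) are plated, rested 4 h at 37C, dosed with compound and 3 nM final 1-alpha,25-dihydroxy vitamin D3, and incubated 16 h. Viability is taken from CellTiter-Glo luminescence in the reporter wells.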

[7] = qHTS assay to identify small molecule agonists of the NFkB signaling pathway - cell viability counter screen (AID 1159515); settings: NFkB-bla ME-180 viability, CellTiter-Glo luminescence, 5 h; series mostly up to 61 µM; note: nearly all actives have a fitted effect of over 55% in size; note: potency is the fitted concentration of half-maximal effect
How it was run: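 Viability in NFkB-bla ME-180 cells was measured by CellTiter-Glo luminescence, 30 min room temperature, in wells already treated 5 hr with compounds and read for reporter FRET.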

[8] = qHTS assay to identify small molecule agonists of the endoplasmic reticulum stress response signaling pathway - cell viability counter screen (AID 1159517); settings: ESRE-bla HeLa viability, CellTiter-Glo luminescence, 5 h; series mostly up to 61 µM; note: nearly all actives have a fitted effect of over 50% in size; note: potency is the fitted concentration of half-maximal effect
How it was run: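 Counter-screen wells were identical to the reporter wells. Cells were plated at 1,500 per well and dosed for 5 hr, then read for luminescence 30 min after CellTiter-Glo addition.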

[9] = biological target: Nuclear receptor ROR-gamma (Homo sapiens) (UniProt P51449); assay: qHTS assay to identify small molecule antagonists of the retinoid-related orphan receptor gamma (ROR-gamma) signaling pathway (AID 1159521; active = well fitted curve in the direction sought with a large enough effect in the repeat runs; an effect the other way counts as inactive or inconclusive; note: nearly all actives have a fitted effect of over 50% in size; note: potency is the fitted concentration of half-maximal effect); settings: Tet-on RORgamma CHO cells, RORE-luciferase, 16 h; series mostly up to 92.4 µM
How it was run: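 RORγ antagonism is scored from reduced reporter luminescence in Tet-on CHO cells. Induction used 1 uM final doxycycline hyclate for 16 h at 37 C, following a 2 h compound exposure.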

[10] = qHTS assay to identify small molecule agonists of the AP-1 signaling pathway - cell viability counter screen (AID 1159525); settings: ME-180 AP-1-bla cells viability, ATP luminescence, 5 h; series mostly up to 76.8 µM; note: nearly all actives have a fitted effect of over 55% in size; note: potency is the fitted concentration of half-maximal effect
How it was run: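 AP-1-bla ME-180 cells in Opti-MEM with 0.5% dialyzed FBS, compound exposure 5 h at 37 C in 15-point titration. Viability read in the same wells as ATP content by CellTiter-Glo luminescence, normalised to tetra-n-octylammonium bromide and DMSO controls.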

[11] = qHTS assay to identify small molecule agonists of the peroxisome proliferator-activated receptor delta (PPARd) signaling pathway - cell viability counter screen (AID 743211; active = well fitted curve in the direction sought with a large enough effect in the repeat runs; an effect the other way counts as inactive or inconclusive; note: nearly all actives have a fitted effect of over 55% in size; note: potency is the fitted concentration of half-maximal effect); settings: PPARd-bla HEK293H viability, CellTiter-Glo luminescence, 17 h; series mostly up to 62.6 µM
How it was run: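 Viability of GeneBLAzer PPARd UAS-bla HEK293H cells was assessed after 17 h compound incubation at 37C, using CellTiter-Glo reagent added after the reporter read and luminescence recorded 30 min later.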

[12] = biological target: Peroxisome proliferator-activated receptor delta (Homo sapiens) (UniProt Q03181); assay: qHTS assay to identify small molecule agonists of the peroxisome proliferator-activated receptor delta (PPARd) signaling pathway (AID 743212); settings: HEK293H PPARd-UAS-bla, beta-lactamase FRET ratio, 17 h; series mostly up to 62.6 µM
How it was run: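 Quantitative high-throughput agonist screen in a HEK293H beta-lactamase reporter line under UAS control. Compounds in DMSO, at 37 C. Fluorescence read after 2 h with FRET substrate at room temperature.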

[13] = biological target: Bile acid receptor (Homo sapiens) (UniProt Q96RI1); assay: qHTS assay to identify small molecule agonists of the farnesoid-X-receptor (FXR) signaling pathway (AID 743220; active = well fitted activation curve with a large enough effect in the signal ratio in the repeat runs, not every such curve was filed as active; the % refers to the signal ratio); settings: HEK293T FXR-UAS-bla, beta-lactamase FRET ratio, 16 h; series mostly up to 62.6 µM
Bile acid receptor (Homo sapiens), sequence (Q96RI1 whole entry, looked up): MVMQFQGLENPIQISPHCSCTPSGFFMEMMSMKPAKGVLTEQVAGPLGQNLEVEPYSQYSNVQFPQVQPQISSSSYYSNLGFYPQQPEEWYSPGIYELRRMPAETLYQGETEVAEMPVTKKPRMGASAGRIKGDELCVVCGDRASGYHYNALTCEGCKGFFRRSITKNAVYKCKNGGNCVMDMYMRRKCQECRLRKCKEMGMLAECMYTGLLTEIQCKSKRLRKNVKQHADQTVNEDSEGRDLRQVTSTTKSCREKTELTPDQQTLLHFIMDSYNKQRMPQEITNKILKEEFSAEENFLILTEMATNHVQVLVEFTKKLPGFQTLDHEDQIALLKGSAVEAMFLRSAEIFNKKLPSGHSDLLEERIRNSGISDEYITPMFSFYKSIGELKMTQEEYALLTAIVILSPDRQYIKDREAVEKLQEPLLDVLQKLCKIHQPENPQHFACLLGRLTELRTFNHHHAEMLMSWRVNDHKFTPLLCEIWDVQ
How it was run: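 Beta-lactamase reporter under UAS control in GeneBLAzer FXR HEK 293T cells (5000/well) measured with LiveBLAzer FRET substrate after 2 h at room temperature. Compound exposure lasted 16 h at 37C.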

[14] = biological target: Vitamin D3 receptor (Homo sapiens) (UniProt P11473); assay: qHTS assay to identify small molecule agonists of the vitamin D receptor (VDR) signaling pathway (AID 743222); settings: HEK293T VDR-UAS-bla, beta-lactamase FRET ratio, 16 h; series mostly up to 63.5 µM
Vitamin D3 receptor (Homo sapiens), sequence (P11473 whole entry, looked up): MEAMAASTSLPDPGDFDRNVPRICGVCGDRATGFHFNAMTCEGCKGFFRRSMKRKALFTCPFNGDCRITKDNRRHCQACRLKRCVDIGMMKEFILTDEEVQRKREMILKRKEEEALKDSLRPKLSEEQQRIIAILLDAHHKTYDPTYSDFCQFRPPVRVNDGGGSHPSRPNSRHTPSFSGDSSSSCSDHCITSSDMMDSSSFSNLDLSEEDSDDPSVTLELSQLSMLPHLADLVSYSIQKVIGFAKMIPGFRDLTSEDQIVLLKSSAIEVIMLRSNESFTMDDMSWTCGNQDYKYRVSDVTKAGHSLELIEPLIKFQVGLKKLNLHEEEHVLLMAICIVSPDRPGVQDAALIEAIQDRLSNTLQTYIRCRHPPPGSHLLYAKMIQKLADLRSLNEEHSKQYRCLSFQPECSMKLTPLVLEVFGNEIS
How it was run: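 Agonist activity measured in VDR-bla reporter cells. Exposure 16 h, 37C, 5% CO2; detection by B/G FRET substrate, 2 h RT.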

[15] = biological target: Vitamin D3 receptor (Homo sapiens) (UniProt P11473); assay: qHTS assay to identify small molecule antagonists of the vitamin D receptor (VDR) signaling pathway (AID 743223; active = well fitted inhibition curve with a large enough effect in the signal ratio in the repeat runs, not every such curve was filed as active; the % refers to the signal ratio; note: potency is the fitted concentration of half-maximal effect); settings: VDR-UAS-bla HEK293T, beta-lactamase FRET ratio, 16 h; series mostly up to 61 µM
How it was run: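 Fluorescence from LiveBLAzer B/G FRET substrate, read after 2 h at room temperature, reflects beta-lactamase reporter activity in VDR-bla cells treated 16 h at 37C with compounds and agonist 1alpha,25-dihydroxyvitamin D3 (3 nM final).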

[16] = qHTS assay to identify small molecule agonists of the AP-1 signaling pathway (AID 1159526); settings: ME-180 (cervical carcinoma) AP-1-bla reporter, beta-lactamase FRET ratio, 5 h; series mostly up to 76.8 µM
[17] = biological target: Retinoic acid receptor RXR-alpha (Homo sapiens) (UniProt P19793); assay: qHTS assay to identify small molecule agonists of the RXR signaling pathway (AID 1159527); settings: HEK293T RXRa-UAS-bla, beta-lactamase ratio, 16 h; series mostly up to 76.8 µM; note: nearly all actives have a fitted effect of over 35% in size
Retinoic acid receptor RXR-alpha (Homo sapiens), sequence (P19793 whole entry, looked up): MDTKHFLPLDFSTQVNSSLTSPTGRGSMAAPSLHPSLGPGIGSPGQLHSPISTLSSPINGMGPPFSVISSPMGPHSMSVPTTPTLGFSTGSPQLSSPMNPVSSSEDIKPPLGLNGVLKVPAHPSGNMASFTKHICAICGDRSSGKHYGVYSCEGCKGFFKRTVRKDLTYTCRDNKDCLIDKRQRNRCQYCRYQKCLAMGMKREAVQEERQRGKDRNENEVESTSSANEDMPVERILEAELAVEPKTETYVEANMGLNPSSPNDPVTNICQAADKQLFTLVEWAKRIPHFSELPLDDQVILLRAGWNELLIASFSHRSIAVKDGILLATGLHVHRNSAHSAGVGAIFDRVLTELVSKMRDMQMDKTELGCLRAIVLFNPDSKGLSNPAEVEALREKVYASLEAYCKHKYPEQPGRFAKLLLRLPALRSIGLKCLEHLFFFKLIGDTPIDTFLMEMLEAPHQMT
How it was run: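 qHTS of the Tox21 10K library in GeneBLAzer RXR-alpha HEK 293T cells carrying a beta-lactamase reporter […]; 16 hr treatment, 9-cis retinoic acid as agonist control, FRET read-out.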

| SMILES | Potency [1] | Potency [2] | Potency [3] | Potency [4] | Potency [5] | Potency [6] | Potency [7] | Potency [8] | Potency [9] | Potency [10] | Potency [11] | Potency [12] | Potency [13] | Potency [14] | Potency [15] | Potency [16] | Potency [17] |
| --- | --- | --- | --- | --- | --- | --- | --- | --- | --- | --- | --- | --- | --- | --- | --- | --- | --- |
| NC(=O)N1C(=O)C(C(=O)c2cc(Cl)cs2)c2cc(F)c(Cl)cc21 (stereo not given) | 15.5 µM (active) | 13.8 µM (active) | 3.89 µM (active) | 24.5 µM (active) | 21.9 µM (active) | 13.8 µM (active) | inactive | inactive | 19.3 µM (active) | inactive | – | – | – | – | – | – | – |
| ON=C1CCCC1 | inactive | inactive | inactive | inactive | – | inactive | inactive | inactive | – | inactive | inactive | inactive | inactive | inactive | inactive | inactive | inactive |
| NNc1nc(-c2ccccc2)cs1 | – | inactive | 2.52 µM (active) | – | – | – | inactive | inactive | inactive | inactive | – | – | – | – | inactive | – | inactive |
| CCCCCCCCCOC(=O)c1ccc(O)cc1 | – | – | 48.3 µM (active) | 43 µM (active) | – | – | 54.2 µM (active) | 54.2 µM (active) | – | 38.3 µM (active) | – | – | – | – | – | – | – |
| Oc1cccc(-c2c3nc(c(-c4cccc(O)c4)c4ccc([nH]4)c(-c4cccc(O)c4)c4nc(c(-c5cccc(O)c5)c5ccc2[nH]5)CC4)C=C3)c1 | – | – | 21.1 µM (active) | – | 26.6 µM (active) | – | inactive | inactive | – | – | 13.3 µM (active) | – | – | – | – | – | – |
| CCCCCCCCCCCC(=O)NCCCN(C)C | 38.9 µM (active) | – | 34.7 µM (active) | 49 µM (active) | 21.9 µM (active) | 38.9 µM (active) | 54.9 µM (active) | 49 µM (active) | 30.6 µM (active) | – | 21.9 µM (active) | – | – | – | 27.5 µM (active) | – | – |
| CCN(CC)CCNC(=O)c1c(C)[nH]c(/C=C2\C(=O)Nc3ccc(F)cc32)c1C | 4.73 µM (active) | – | 13.3 µM (active) | 21.1 µM (active) | 29.8 µM (active) | – | inactive | 7.56 µM (active) | – | inactive | 23.7 µM (active) | – | – | – | – | inactive | – |
| Nc1ccc(N)c2ccccc12 | – | – | 43.6 µM (active) | – | 19.5 µM (active) | 43.6 µM (active) | 11 µM (active) | 0.775 µM (active) | – | 54.9 µM (active) | 15.5 µM (active) | – | – | – | – | – | – |
| C=C(C)C(=O)OCC(O)COc1ccc(C(C)(C)c2ccc(OCC(O)COC(=O)C(=C)C)cc2)cc1 (stereo not given) | 13.8 µM (active) | 27.5 µM (active) | – | – | 12.3 µM (active) | – | inactive | inactive | 24.3 µM (active) | inactive | 54.9 µM (active) | inactive | inactive | inactive | – | – | – |
